Compound activity as filed in PubChem.
PD-1 reversal – reversal of PD-1 mediated T-cell inhibition | 29,000 tested, under 10 active | activation, % (concentration not given with the values) | primary human CD4 T cells, PD-L1 beads, CellTiter-Glo 96 h; call rule not given here
NOMO-1 viab – STK33 inhibitor candidate reducing NOMO-1 cell viability | NOMO-1 AML viability, CellTiter-Glo luminescence, 72 h | inhibition, % (concentration not given with the values) | 7.5% of 37,000 active; in the data active = inhibition above about 80%; inconclusive = no clear call, values can overlap the other calls
STK33 kin inh – inhibitors of human STK33 kinase; 0.44% of 27,000 active; ADP-Glo luminescence, MBP substrate; AID 2322; inhibition, % at 12.5 µM; in the data active = inhibition above about 20%; inconclusive = no clear call, values can overlap the other calls
Target sequence (Q9BYT3 whole entry, looked up): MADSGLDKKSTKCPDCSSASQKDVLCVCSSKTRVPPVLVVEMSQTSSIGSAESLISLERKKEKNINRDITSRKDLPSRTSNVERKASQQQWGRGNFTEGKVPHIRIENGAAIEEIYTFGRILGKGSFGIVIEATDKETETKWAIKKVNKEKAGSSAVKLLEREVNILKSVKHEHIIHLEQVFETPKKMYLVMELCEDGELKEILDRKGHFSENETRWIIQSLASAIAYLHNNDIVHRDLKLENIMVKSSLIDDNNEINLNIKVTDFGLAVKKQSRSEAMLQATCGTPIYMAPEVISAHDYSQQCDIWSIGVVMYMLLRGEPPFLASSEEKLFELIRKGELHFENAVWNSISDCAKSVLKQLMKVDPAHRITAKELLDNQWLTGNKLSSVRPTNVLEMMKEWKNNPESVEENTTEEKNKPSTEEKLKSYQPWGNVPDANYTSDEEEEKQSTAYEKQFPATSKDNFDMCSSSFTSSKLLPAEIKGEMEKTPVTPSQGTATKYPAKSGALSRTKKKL
Of the large screens only hits and unclear results are named; the others gave an inactive call. This excerpt belongs to a sample that is enriched for hits.

COc1cc(NC(=O)C(C)Oc2ccc(Cl)cc2Cl)c(OC)cc1Cl (stereo not drawn)	none (no result: PD-1 reversal)
C[C@H](CO)N1C[C@H](C)[C@H](CN(C)S(=O)(=O)c2ccc(F)cc2)Oc2c(NC(=O)c3nc4ccccc4s3)cccc2C1=O	NOMO-1 viab 108.5 (no result: STK33 kin inh)
CCCCN1C(=O)C(O)(CC(=O)c2ccco2)c2cc(Br)ccc21 (stereo not drawn)	NOMO-1 viab 113.0 (no result: PD-1 reversal)
C[C@H](CO)N1C[C@H](C)[C@H](CN(C)Cc2ccc(C(=O)Nc3ccccc3N)cc2)Oc2ccc(NS(=O)(=O)c3ccc(Cl)cc3)cc2C1=O	NOMO-1 viab 96.3 (no result: STK33 kin inh)
COc1ccc(NC(=O)Nc2ccc3c(c2)CC(=O)N([C@H](C)CO)C[C@@H](C)[C@@H](CN(C)Cc2ccc(-c4ccccc4)cc2)O3)cc1	NOMO-1 viab 112 (no result: STK33 kin inh)
COc1ccc(S(=O)(=O)N(C)CC(=O)Nc2ccc(Br)cc2F)cc1	none
Cn1nc(-c2ccc(NCc3cccnc3)c([N+](=O)[O-])c2)c2ccccc2c1=O	none (no result: PD-1 reversal)
Cc1ccc(S(=O)(=O)Nc2ccc3c(c2)C(=O)N([C@H](C)CO)C[C@H](C)[C@@H](CN(C)Cc2ccc4c(c2)OCO4)OCCCC[C@@H](C)O3)cc1	none (no result: PD-1 reversal)
COCCCN1C(=O)[C@@]2(Cc3ccccc31)c1ccccc1C(=O)N(Cc1ccccc1C(F)(F)F)[C@H]2c1ccc(CO)cc1	none (no result: PD-1 reversal, NOMO-1 viab)
COc1ccc(NC(=O)Nc2cccc3c2O[C@H](CN(C)Cc2ccc(Cl)c(Cl)c2)[C@@H](C)CN([C@H](C)CO)C3=O)cc1	NOMO-1 viab 103 (no result: STK33 kin inh)
COc1ccc(CN(C)C[C@H]2Oc3c(NC(=O)Nc4ccc(OC)cc4)cccc3C(=O)N([C@@H](C)CO)C[C@@H]2C)cc1	none (no result: PD-1 reversal, STK33 kin inh)
C[C@@H]1CN([C@@H](C)CO)C(=O)c2cccc(NC(=O)Nc3ccc4c(c3)OCO4)c2O[C@@H]1CN(C)Cc1ccc(C(=O)O)cc1	none (no result: STK33 kin inh)
O=C1C(=O)N(Cc2ccco2)C(c2cccc(Cl)c2)C1C(=O)c1ccco1 (stereo not drawn)	none
COc1ccc(SCC(=O)Nc2ccccn2)cc1	none (no result: STK33 kin inh)
COc1cc(N)c(Cl)cc1C(=O)O	none (no result: STK33 kin inh)
C[C@@H]1CN([C@H](C)CO)C(=O)c2cccc(NC(=O)Nc3ccccc3)c2O[C@H]1CN(C)Cc1ccc(C(=O)O)cc1	none (no result: PD-1 reversal, STK33 kin inh)
C[C@@H]1CCCCO[C@@H](CN(C)C(=O)Nc2ccccc2)[C@@H](C)CN([C@H](C)CO)C(=O)c2cc(NC(=O)Nc3ccc(C(F)(F)F)cc3)ccc2O1	none
C[C@@H]1CN([C@H](C)CO)C(=O)c2cccc(NC(=O)C3CCCCC3)c2O[C@H]1CN(C)Cc1ccc(Oc2ccccc2)cc1	none (no result: STK33 kin inh)
COc1ccc(OC)c(NC(=O)COc2ccc3c(=O)c(-c4ccccc4OC)c(C(F)(F)F)oc3c2)c1	none (no result: PD-1 reversal)
C[C@@H]1CCCCO[C@@H](CN(C)Cc2ccc(Cl)c(Cl)c2)[C@@H](C)CN([C@H](C)CO)C(=O)c2cc(NS(=O)(=O)c3ccc(F)cc3)ccc2O1	NOMO-1 viab 99.5
Cc1ccc([N+](=O)[O-])c(OCCCCn2cncn2)c1	none
COc1cc(C[C@H]2C(=O)OC[C@@H]2Cc2ccc(OC)c(OC)c2)ccc1O	none (no result: PD-1 reversal, NOMO-1 viab)
COc1ccc(NC(=O)Nc2cccc3c2O[C@H](CN(C)Cc2ccc(Cl)c(Cl)c2)[C@@H](C)CN([C@@H](C)CO)C3=O)cc1	NOMO-1 viab 91 (no result: PD-1 reversal, STK33 kin inh)
C[C@@H]1CN([C@H](C)CO)C(=O)c2cc(NC(=O)Nc3ccc4c(c3)OCO4)ccc2O[C@@H]1CN(C)S(=O)(=O)c1ccc(F)cc1	NOMO-1 viab 95 (no result: STK33 kin inh)
CCN(CC)C(=S)SSC(=S)N(CC)CC	NOMO-1 viab 141
C[C@H]1CN([C@@H](C)CO)C(=O)Cc2cc(NC(=O)Nc3ccc4c(c3)OCO4)ccc2O[C@H]1CN(C)Cc1ccc(-c2ccccc2)cc1	NOMO-1 viab 92
CN(CC(=O)Nc1ccccc1C#N)S(=O)(=O)c1ccc(Br)cc1	none
COc1ccc(NC(=O)Nc2cccc3c2O[C@@H](CN(C)Cc2ccc(Cl)c(Cl)c2)[C@H](C)CN([C@H](C)CO)C3=O)cc1	NOMO-1 viab 102 (no result: PD-1 reversal, STK33 kin inh)
O=C1NC(=O)C(=Cc2ccc(-c3ccccc3)o2)C(=O)N1	NOMO-1 viab 125.9 (no result: STK33 kin inh)
O=C(Nc1ccccc1)C1CCCCC1	none (no result: STK33 kin inh)
O=C(CSc1nnc(-c2cccnc2)n1-c1ccccc1)NCc1ccccc1	none
C[C@H]1CN([C@@H](C)CO)C(=O)Cc2cc(NC(=O)Cc3ccccc3)ccc2O[C@@H]1CN(C)Cc1ccc(-c2ccccc2)cc1	none
CCOC(=O)c1c(NC(=O)CSc2nc3ccccc3[nH]2)sc2c1CCCC2	none
C[C@@H]1CN([C@H](C)CO)C(=O)c2cccc(NC(=O)Nc3ccccc3)c2O[C@H]1CN(C)Cc1ccc(Oc2ccccc2)cc1	none (no result: STK33 kin inh)
Cc1cc(OCC(=O)Nc2ccc(O)c(-c3nc4ccccc4s3)c2)ccc1Cl	none (no result: PD-1 reversal)
COc1ccc(S(=O)(=O)Nc2ccc3c(c2)CC(=O)N([C@H](C)CO)C[C@H](C)[C@H](CN(C)Cc2ccc(C(=O)Nc4ccccc4N)cc2)O3)cc1	NOMO-1 viab 140 (no result: STK33 kin inh)
Cc1cccc(NC(=S)N2CCCCC2C)c1 (stereo not drawn)	none
O=c1c2ccccc2[nH]c(=S)n1CCCN1CCN(Cc2ccccc2)CC1	none (no result: PD-1 reversal)
COc1cc(OC)cc(-c2nnc(SCC(=O)NC3CC4CCC3C4)o2)c1 (stereo not drawn)	none
CN(CC(=O)Nc1ccc([N+](=O)[O-])cc1)S(=O)(=O)c1cc(Cl)ccc1Cl	none
COc1ccc(NC(=O)Nc2ccc3c(c2)CC(=O)N([C@H](C)CO)C[C@H](C)[C@H](CN(C)Cc2ccc(-c4ccccc4)cc2)O3)cc1	none
COc1cc2oc(-c3ccc(O)c(O)c3)c(OC)c(=O)c2c(O)c1OC	none (no result: PD-1 reversal, NOMO-1 viab)
C[C@H]1CN([C@@H](C)CO)C(=O)Cc2cc(NC(=O)c3ccncc3)ccc2O[C@H]1CN(C)Cc1ccc(-c2ccccc2)cc1	NOMO-1 viab 89 (no result: PD-1 reversal)
C[C@H](CO)N1C[C@H](C)[C@@H](CN(C)Cc2ccc(C(=O)Nc3ccccc3N)cc2)Oc2c(NC(=O)Nc3ccc(F)cc3)cccc2C1=O	NOMO-1 viab 125.5 (no result: STK33 kin inh)
C[C@@H]1CCCCO[C@@H](CN(C)Cc2ccc(Cl)c(Cl)c2)[C@@H](C)CN([C@H](C)CO)C(=O)c2cc(NS(=O)(=O)c3cccs3)ccc2O1	NOMO-1 viab 118.3 (no result: PD-1 reversal)
C[C@@H]1CN([C@@H](C)CO)C(=O)c2cccc(NC(=O)Nc3ccc4c(c3)OCO4)c2O[C@@H]1CN(C)Cc1ccc(C(=O)Nc2ccccc2N)cc1	NOMO-1 viab 141.6 (no result: STK33 kin inh)
COc1ccc(NC(=O)Nc2cccc3c2O[C@H](CN(C)Cc2ccc(C(=O)Nc4ccccc4N)cc2)[C@@H](C)CN([C@H](C)CO)C3=O)cc1	NOMO-1 viab 128.3 (no result: STK33 kin inh)
COC(=O)c1cccc(C(=O)Nc2cnc3ccccc3c2)n1	NOMO-1 viab 123.4 (no result: STK33 kin inh)
O=C1CN(C(=O)/C=C/c2ccccc2)C(c2ccccc2)c2cc(Br)ccc2N1 (stereo not drawn)	NOMO-1 viab 89.5 (no result: STK33 kin inh)
NC(=O)CN1C(=O)C(O)(CC(=O)c2ccncc2)c2ccccc21 (stereo not drawn)	none
Cc1ccc(NC(=O)CSc2nnc(-c3ccccc3)n2-c2ccccc2)c(Br)c1	none
COC(=O)c1cc(C(=O)OC)cc(-n2c(C)cc(C(=O)CSc3nc(C)cc(C)c3C#N)c2C)c1	none
Cn1c(SCC(=O)Nc2ccccc2)nnc1-c1ccccc1F	none (no result: PD-1 reversal)
Cc1c(NC(=O)C(C)(C)C)c(=O)n(-c2ccccc2)n1C	none (no result: STK33 kin inh)
CC(C)NC(=O)Nc1ccc2c(c1)C(=O)N([C@H](C)CO)C[C@@H](C)[C@@H](CN(C)Cc1ccc(C(=O)Nc3ccccc3N)cc1)O2	none (no result: STK33 kin inh)
C[C@H](CO)N1C[C@H](C)[C@H](CN(C)Cc2ccc(-c3ccccc3)cc2)Oc2ccc(NC(=O)Nc3ccccc3)cc2CC1=O	NOMO-1 viab 113
COc1ccc([Si](C)(C)[C@@H]2[C@@H](CCO)O[C@]3(C(=O)N(Cc4cccc(N5CCOC5=O)c4)c4ccccc43)[C@H]2C)cc1	none (no result: PD-1 reversal, NOMO-1 viab)
